Each structure is given as a SMILES string. The whole screen tested about 360,000 compounds, of which about 11,000 (3.1%) were called active. This excerpt belongs to a sample that is enriched for actives. Values without a mark were called inactive. Cut-off read from the data, not from the text of the source: active = activity change below about -30%; inactive = the rest.
% is set by controls: 0 for no effect and ±100 for the full control effect.

D(1A) dopamine receptor (Homo sapiens), sequence (P21728 whole entry, looked up): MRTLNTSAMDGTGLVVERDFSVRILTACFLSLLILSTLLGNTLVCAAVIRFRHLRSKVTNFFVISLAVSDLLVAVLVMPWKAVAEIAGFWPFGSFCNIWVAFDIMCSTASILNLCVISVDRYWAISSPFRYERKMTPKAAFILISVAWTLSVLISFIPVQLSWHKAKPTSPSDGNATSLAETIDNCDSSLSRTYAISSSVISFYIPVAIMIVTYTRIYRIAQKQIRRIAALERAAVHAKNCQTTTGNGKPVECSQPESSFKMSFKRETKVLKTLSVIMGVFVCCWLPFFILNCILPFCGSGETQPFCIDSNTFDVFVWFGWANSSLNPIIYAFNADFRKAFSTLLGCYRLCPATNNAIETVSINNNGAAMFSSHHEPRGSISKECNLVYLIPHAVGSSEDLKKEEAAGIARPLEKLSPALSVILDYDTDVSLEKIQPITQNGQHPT

This assay has as its target D(1A) dopamine receptor (Homo sapiens) (UniProt P21728). The experiment in a line: Antagonist of Human D 1 Dopamine Receptor: qHTS. To be noted: HEK293 TREx D1 cells, calcium flux, dopamine EC80; at 10 µM; stronger effect = lower value. The gist of the method: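 Tetracycline-induced HEK293 T-REx cells with force-coupled D1 receptor were loaded with a no-wash calcium dye. Compound was added after a 10 s baseline and read kinetically for 180 s; EC80 dopamine was then added and calcium flux followed another 180 s.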
(qHTS replaces the single test concentration by a dilution series.)
Turning to `COc1ccc(N2C(=O)CS(=O)(=O)C23C(=O)N(Cc2ccc(C)cc2)c2ccccc23)cc1Cl` (centres undefined), the activity change, negative = inhibition was -16%.
Regarding `O=C(CC1NCCNC1=O)Nc1ccc(Oc2ccccc2)cc1` (centres undefined), the activity change, negative = inhibition was 1.7%.
Under `C[C@H](NC(=O)c1nc[nH]c1C(=O)NCC(=O)OC(C)(C)C)C(=O)OCc1ccccc1` stands -24.2%.
Under `O=S(=O)(NC1CC1)c1ccc2c3c(cccc13)CC2` stands -23.6%.
Under `Cc1ccc(C(=O)N2CCc3cc(CNC(=O)c4ccc(Br)cc4)ccc32)cc1` stands 3.02%; under `O=C(NCCCN1CCCC1=O)c1ccc(S(=O)(=O)Nc2ccccc2)cc1`, 4.25%.
As for `CSc1nn(Cc2cccc(C)c2)c(N)c1S(=O)(=O)c1ccccc1`, the activity change, negative = inhibition was -16.3%.
The value for `Cc1ccc(CN(C(=O)COc2ccc(Cl)cc2C)C2CCS(=O)(=O)C2)o1` (centres undefined) was -2.94%.
For `Cc1ccc(CN2COc3cc(C)c4c(oc(=O)c5ccccc54)c3C2)cc1`, the activity change, negative = inhibition is 3.2%.
Consider `COc1ccc(S(=O)(=O)NC(C)C(=O)N2CCCCCC2)cc1` (centres undefined), for which the activity change, negative = inhibition is 6.5%.
Under `COc1ccc(-c2cc(-c3nc(-c4cc(OC)c(OC)c(OC)c4)no3)[nH]n2)c(OC)c1` stands 27%.
Under `COc1ccc(OC)c(NC(=O)Cn2c(=O)n(Cc3ccccc3)c(=O)c3ccccc32)c1` stands -5.43%; under `S=C(NN=C1CCN(Cc2ccccc2)CC1)NC1CCCCC1`, 2.36%; under `Cn1nnnc1SCCCNCc1ccc(Cl)cc1`, -11.8%.
Turning to `O=C(Nc1ccc(F)cc1)C1CCN(C(=O)c2ccc([N+](=O)[O-])cc2)CC1`, the activity change, negative = inhibition is -37.8% (active).
The value for `Oc1ccc(Cl)cc1C1C=C(c2ccc3c(c2)OCO3)NC(c2ccc(F)c(Br)c2)N1` (centres undefined) was -22.1%.
The value for `CCOC(=O)c1cc(NC(=O)c2ccc(F)cc2)c(=O)n2c1oc1ccccc12` was 0.884%; that for `Cc1ccccc1OCC(=O)Nc1ccc(N2CCN(C(=O)C(C)C)CC2)c(Cl)c1` was -31% (active); that for `O=C(c1cccs1)c1cn(CCOc2ccc(Cl)cc2)c2ccccc12` was -2.17%.
The value for `COc1cccc(CNC(=O)CCc2nc(-c3ccc(C)cc3)no2)c1` was -1.26%; that for `CCOc1cc(C(=O)NCCc2csc3nc(-c4ccc(C)cc4)nn23)cc(OCC)c1OCC` was 3.63%.
Take `CC(=O)N1c2ccc(S(=O)(=O)N3CCC(C(=O)N4CCN(c5ccccc5)CC4)CC3)cc2CC1C` (centres undefined): the activity change, negative = inhibition was -7.84%.
Under `CCS(=O)(=O)n1nc(-c2ccccc2)nc1SCc1ccccc1` stands -30.7% (active); under `N#Cc1nc(Nc2cccc(Cl)c2)nc(NC2CCCC2)n1`, -6.69%; under `Cc1cccc(NC(=S)NCCc2ccc(F)cc2)c1C`, -6.25%.
The value for `Brc1cc(/C=N/n2cnnc2)oc1Br` was -2.4%; that for `CCCC(=O)Nc1cc(C(=O)NCc2ccc(OC)cc2)ccc1S(=O)(=O)c1ccc(Cl)cc1` was 3.26%; that for `O=S(=O)(c1ccccc1)N(Cc1cccc(F)c1)c1ccccc1` was -30.7% (active).
Turning to `CCCCCOC(=O)NCCOC(=O)Nc1ccc(C(=O)OCC)cc1`, the activity change, negative = inhibition was -34.7% (active).
Under `CC(C)Cn1c(-c2ccc(S(=O)(=O)N3CCOCC3)cc2)csc1=Nc1cc(Cl)ccc1Cl` stands -0.499%.
The value for `COc1nc(Oc2ccc(=O)n(C)n2)nc(N(C)C)n1` was -8.41%; that for `CCOc1ccc(CCNC(=O)c2ccc3c(c2)sc2nc(-c4ccc(F)cc4)cn23)cc1OCC` was 0.197%; that for `COc1cc(NC(=S)NCc2ccco2)c(OC)cc1Cl` was -9.33%.
On to `Cc1nn(CCOc2ccccc2)c(=O)n1-c1ccccc1F`, for which the activity change, negative = inhibition is -11.9%.
Under `Cc1nc2cc(NC(=O)Nc3cccc(F)c3)ccc2n1C` stands -4.15%; under `O=C(NCc1ccco1)c1cccn2c(=O)c3c4c(sc3nc12)CCCC4`, -112% (active); under `CCOc1ccc(CN2CCN(Cc3c[nH]c4ccccc34)CC2)cc1`, 4.58%.
The value for `CCn1cc2nc(SCc3ccccc3Cl)n(CCc3ccccc3)c(=O)c2n1` was 19.6%; that for `Cc1nn(C)c2c1c(C(F)(F)F)cc(=O)n2C(C)C(=O)NCc1ccc(Cl)cc1` (centres undefined) was 16.7%.
The value for `COC(=O)C1=CN(C)C=C(C(=O)OC)C1c1ccc(Cl)cc1Cl` was -50.3% (active).
In the case of `FC(F)(F)Oc1ccc(NC(=S)NCc2ccccc2)cc1`, the activity change, negative = inhibition was -19.3%.
As for `COc1ccc(S(=O)(=O)N2CCN(C)CC2)c(C)c1`, the activity change, negative = inhibition is -0.84%.
The value for `CCOc1cccc(SCc2noc(C(=O)NC(C)C)c2C(=O)O)c1` was 3.21%; that for `CCOC(=O)CC1COCCN1C(=O)c1cc(COc2ccc(F)c(F)c2)on1` (centres undefined) was -41% (active); that for `CC(C)c1ccc(NC(=O)c2ccc3c(O)c(S(=O)(=O)c4ccccc4)c(=O)[nH]c3c2)cc1` was -2.13%.
Under `COC(=O)c1sccc1NC(=O)CCC1CCCC1` stands 1.13%; under `CCCOc1ccc(NC(=O)CC2C(=O)N(c3ccccc3)C(=O)N2Cc2ccco2)cc1` (centres undefined), -3.01%; under `COC(=O)c1ccc(NC(=O)c2cnn(-c3ccc(Cl)cc3)c2C2CCN(C(=O)OC(C)(C)C)CC2)cc1`, 8.43%.
As to `Cc1cccc(-c2nc(SCC(=O)Nc3cc(C)on3)c3c(=O)n(C)c(=O)n(C)c3n2)c1`, the activity change, negative = inhibition is -1.46%.
Turning to `O=C(c1cc(COc2ccc(F)c(F)c2)on1)N1CCOCC1`, the activity change, negative = inhibition was -16.4%.
Take `O=C(CNC(=O)c1ccccc1)OC(C(=O)Nc1cc([N+](=O)[O-])ccc1F)c1ccccc1` (centres undefined): the activity change, negative = inhibition is 4.21%.
The value for `O=C(c1cnn(-c2ccc(F)cc2)c1-n1cccc1)N1CCN(c2ccc(F)cc2)CC1` was 1.87%.
The value for `CCN(CC)CCn1c(N)c(S(=O)(=O)c2ccccc2)c2nc3ccccc3nc21` was -52.8% (active).
Under `COc1cc2ccccc2cc1C(=O)Nc1cccc(-c2nc3ccccc3o2)c1` stands -19.2%; under `COc1ccc(NC(=O)c2ccc3oc(=O)c(S(=O)(=O)c4ccc(F)cc4)cc3c2)c(OC)c1`, 4.65%; under `N#Cc1nc(/C=C/c2ccc(F)cc2)oc1NCc1ccc(F)cc1`, 4.43%.
As to `COc1ccc(Cl)cc1NC(=O)Cn1c(=O)c2ccccc2n2nncc12`, the activity change, negative = inhibition was 3.48%.
The value for `CSc1ccc(CCNC(=O)c2cnn(-c3ccccc3)c2-n2cccc2)cc1` was 1.42%; that for `CN(C(=O)CN(CCO)CC(=O)N(C)C(C)(C)Cc1ccccc1)C(C)(C)Cc1ccccc1` was -97.3% (active).
Under `O=C(Cc1ccc(S(=O)(=O)N2CCOCC2)s1)NCCC(c1ccccc1)c1ccccc1` stands 2.72%; under `Cc1c(CN2CCC(CO)(CCOc3ccccc3)CC2)[nH]c2ccc(Cl)cc12`, -2.77%; under `CCC1(C)Cc2c(sc3[nH]c(=S)n(Cc4ccccc4)c(=O)c23)CO1` (centres undefined), -1.45%.
Under `CC(=O)Nc1ccc(OC(=O)COc2ccc(Br)cc2)cc1` stands -21.3%.
As for `Cc1ccc(CCNC(=O)C2CCN(c3nnc(-n4cccc4CNc4ccc(C)cc4)s3)CC2)cc1`, the activity change, negative = inhibition is -30% (active).
Under `CCC(CC)c1nnc(NC(=O)c2nn(C)c(=O)c3ccccc23)s1` stands 0.594%.
The value for `COc1ccc(NC(=O)CCN2CCCC2)c(OC)c1` was 0.848%.
The value for `CCN1CCCC1CNC(=O)c1cc2c(=O)n(C)c3ccccc3c2n1C` (centres undefined) was -10.7%.
With `C#CCOCCOCCOCCNc1nc(N2CCN(C(=O)C(Cc3ccc(O)cc3)n3cc(C(N)CC(C)C)nn3)CC2)nc(N2CCN(C(=O)C(Cc3ccc(O)cc3)n3cc(C(N)C(C)CC)nn3)CC2)n1` (centres undefined), the activity change, negative = inhibition is -10.5%.
For the compound `Cc1cccc(NC(=S)NCCc2ccc(Cl)cc2)c1C`, the activity change, negative = inhibition was -8.27%.
On to `O=C(NCc1ccncc1)c1ccc(NS(=O)(=O)c2cccc([N+](=O)[O-])c2)cc1`, for which the activity change, negative = inhibition was -49% (active).
In the case of `COCCCNC(=S)N1CCN(c2nc(-c3cccc(OC)c3)cs2)CC1`, the activity change, negative = inhibition is -31% (active).
Under `O=C(NCCNc1ccc([N+](=O)[O-])cc1Cl)c1ccccc1F` stands -1.54%; under `COCCCNC(=O)c1ccc(NC(=O)c2nsc3ccccc23)cc1`, -4.68%.
`N#Cc1nc(COc2ccc(Cl)cc2)oc1N1CCCC1`: the activity change, negative = inhibition was -31.6% (active).
`Cc1[nH]n(C)c(=O)c1C(=O)c1c(-c2c(Cl)cccc2Cl)noc1C`: the activity change, negative = inhibition was -9.05%.
Under `Cc1ccc2c(cnn2C(=O)CCC(=O)NC2CCCC2)c1` stands -47.2% (active); under `CCc1nn(CC(=O)Nc2cc(C)cc(C)c2)c(=O)c2cc3sccc3n12`, 3.41%; under `COC(=O)c1ccc(NC(=O)c2cc(S(=O)(=O)N3CCC(C)CC3)cn2C)cc1`, -19.2%.
Under `Nn1c(SCC(=O)NC(=O)NC2CCCC2)nnc1-c1ccccc1F` stands -31.8% (active); under `COc1ccc(Cl)cc1-n1c(CCC(=O)O)ccc1-c1ccc(C)cc1`, -15.3%; under `O=[S+]([O-])(c1ccc(OC(F)(F)F)cc1)N1CCN([S+](=O)([O-])c2ccc3c(c2)OCCO3)CC1`, -7.55%.
Under `OCCC1CN(Cc2ccc(Oc3ncccn3)cc2)CCN1CCc1ccccc1` (centres undefined) stands -6.31%.
Consider `CC(=O)Nc1ccc(/C=N/Nc2ccc(C(=O)c3c(C)cc4ccccn34)cc2[N+](=O)[O-])cc1`, for which the activity change, negative = inhibition is -18.5%.
Under `CC(=O)Nc1ccc(NC(=S)NC(=O)c2ccc([N+](=O)[O-])c(C)c2)cc1` stands -2.38%; under `CC1=Nc2cc(C(=O)N3CCC(C)CC3)ccc2Sc2ccc(Cl)cc21`, 5.84%.
The value for `CN(C)CCCNC(=S)N1CCC(c2nc3ccccc3[nH]2)CC1` was 7.97%; that for `NCCCC[C@@H]1NC(=O)[C@H](CCC(=O)O)NC(=O)c2cc([N+](=O)[O-])cc(I)c2NCC[C@@H](C(N)=O)NC1=O` was -2.74%.
The value for `COc1cccc(C2=CC(=O)C[C@H](c3ccc(OC)c(OC)c3)C2)c1` was -42.8% (active).
For `CCc1nnc2c3ccccc3nc(N3CCN(c4ccc(C)cc4C)CC3)n12`, the activity change, negative = inhibition is -4.28%.

Values taken from PubChem BioAssay AID504652 (National Center for Advancing Translational Sciences (NCATS), 2011).
